Assay results published in the supplement of paper PMC10981050.
Counter-ions that a name gives are not always drawn.

test system: OCI-AML2; experiment: cell viability relative to vehicle control; higher = less cytotoxic; conditions: 10 µM; SRSF2 genotype: P95H/wt
Method in brief: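 After removal of identity-inconsistent compounds, the Selleck bioactive, kinase and epigenetic probe libraries were screened on CRISPR-edited mutant clones and isogenic wild-type clones of four leukaemia lines. Plates were 384-well, each well holding 2000 cells in 50 µL medium and receiving a single 10 µM acoustically dispensed dose. CellTiter-Glo luminescence was read 48 h later, after the supernatant was taken off. Genedata Screener was used to express viability as percent of the on-plate vehicle control.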

Compound | cell viability [%]
O=C(Nc1cc(Cl)cc2c1[nH]c1cnccc12)c1cccnc1 | 86.8
Cc1cc(-c2ccc(/N=N/c3ccc4c(S(=O)(=O)O)cc(S(=O)(=O)O)c(N)c4c3O)c(C)c2)ccc1/N=N/c1ccc2c(S(=O)(=O)O)cc(S(=O)(=O)O)c(N)c2c1O [Evans Blue] | 66.2
COc1cc(N2CCN(C)CC2)ccc1Nc1ncc2c(n1)N(C)c1ccccc1C(=O)N2 | 83.3
COc1cc2c(cc1OC)-c1cc3ccc(OC)c(OC)c3c[n+]1CC2 [Palmatine chloride] | 81.9
C[C@H]1CO[C@@H]2Cn3cc(C(=O)NCc4ccc(F)cc4F)c(=O)c(O)c3C(=O)N12 | 83.9
CN(C)CCc1c[nH]c2ccc(Cn3cncn3)cc12 [Rizatriptan Benzoate (Maxalt)] | 92.7
Cc1ccc(NC(=O)C2(c3ccc4c(c3)OC(F)(F)O4)CC2)nc1-c1cccc(C(=O)O)c1 [VX-809 (Lumacaftor)] | 106
C=CC(=O)Nc1cccc(Nc2nc(Nc3ccc(Oc4ccnc(C(=O)NC)c4)cc3)ncc2F)c1 | 57.5
Cc1cc(Nc2ncc(Cl)c(Nc3ccccc3S(=O)(=O)C(C)C)n2)c(OC(C)C)cc1C1CCNCC1 [Ceritinib (LDK378)] | -0.03
C[C@@H](Oc1cc(-n2cnc3ccc(CN4CCN(C)CC4)cc32)sc1C(N)=O)c1ccccc1C(F)(F)F | 4.11
CC(C)c1onc(-c2c(Cl)cccc2Cl)c1COc1ccc(/C=C/c2cccc(C(=O)O)c2)c(Cl)c1 | 69.3
C[C@@H]1O[C@@H](O[C@H]2[C@H](Oc3cc(O)c(C(=O)CCc4ccc(O)cc4)c(O)c3)O[C@H](CO)[C@@H](O)[C@@H]2O)[C@H](O)[C@H](O)[C@H]1O [Naringin Dihydrochalcone (Naringin DC)] | 96.8
CC(=O)[C@H]1CC[C@H]2[C@@H]3CCC4=CC(=O)CC[C@]4(C)[C@H]3CC[C@]12C [Progesterone (Prometrium)] | 54.5
CCOc1cc(C=O)ccc1OC(C)=O [Ethyl vanillin acetate] | 98
Clc1ccc(CSC(Cn2ccnc2)c2ccc(Cl)cc2Cl)cc1 (stereo not given) [Sulconazole Nitrate] | 40
Cc1[nH]c(/C=C2\C(=O)Nc3ccc(S(=O)(=O)Cc4c(Cl)cccc4Cl)cc32)c(C)c1C(=O)N1CCC[C@@H]1CN1CCCC1 | 0.12
CN(C)CCCC1(c2ccc(F)cc2)OCc2cc(C#N)ccc21 (stereo not given) [Citalopram HBr] | 90.8
Cc1cc(Nc2cc(N)ncn2)c(=O)n2c1C(=O)NC21CCCCC1 | 89
COc1ccc2c(c1O)-c1c(O)c(OC)cc3c1[C@H](C2)[N+](C)(C)CC3 [Magnoflorine] | 103
CN1CCN(c2ccc(Nc3cc(-c4cccc(-n5ccc6cc(C7CC7)cc(F)c6c5=O)c4CO)cn(C)c3=O)nc2)CC1 | 2.87

Compound | cell viability [%]
Cc1cccc(C)c1N(CC(=O)Nc1ccc(-c2ncon2)cc1)C(=O)C1CCS(=O)(=O)CC1 [Amenamevir] | 88.5
O=C1C[C@@H]2[C@@H](CO)[C@H](O)C[C@@H]2O1 [Corey Lactone Diol] | 101
CC(=O)/N=c1/sc(S(N)(=O)=O)nn1C [Methazolamide] | 100
O=C(NCc1ccncc1)C12CC3CC(C1)CC(c1ccc(Cl)cc1)(C3)C2 | 64.5
COc1cc2c(=O)c(-c3ccc(O)cc3)coc2cc1O[C@@H]1O[C@H](CO)[C@@H](O)[C@H](O)[C@H]1O [Glycitin] | 89.3
O=c1cc(-c2ccccc2)oc2c1ccc1ccccc12 [alpha-Naphthoflavone] | 86.5
CC(CN(C)C)Oc1nc(Nc2cc3cccc(Cl)c3cn2)cnc1C#N (stereo not given) | 17
C[C@@H](Oc1ccc2[nH]nc(/C=C/c3cnn(CCO)c3)c2c1)c1c(Cl)cncc1Cl | 0.48
C1=N/C2=N/c3ccc(OCCN4CCCC4)c(c3)COC/C=C/COCc3cccc(c3)C(=C1)N2 [Pacritinib (SB1518)] | 0.2
C[C@H]1C[C@H]2[C@@H]3CCC4=CC(=O)C=C[C@]4(C)[C@@]3(F)[C@@H](O)C[C@]2(C)[C@@]1(O)C(=O)CO [Betamethasone (Celestone)] | 84.4
OCCN(CCO)c1nc(N2CCCCC2)c2nc(N(CCO)CCO)nc(N3CCCCC3)c2n1 [Dipyridamole (Persantine)] | 99.9
CCOc1ccccc1OC(c1ccccc1)C1CNCCO1 (stereo not given) [Reboxetine mesylate] | 70.1
CC(C)n1nccc1-c1ncccc1COc1cccc(O)c1C=O [Voxelotor(GBT440, GTx011)] | 99.7
Cc1ccc(N(CC2=NCCN2)c2cccc(O)c2)cc1 [Phentolamine Mesylate] | 102
O=C(NO)c1cccc(C(=O)NCCc2ccccc2)c1 | 90.7
O=c1ccn(C2OC(CO)C(O)C2O)c(=O)[nH]1 (stereo not given) | 100
CC1(C)S[C@@H]2[C@H](NC(=O)[C@H](N)c3ccccc3)C(=O)N2[C@H]1C(=O)OCOC(=O)[C@@H]1N2C(=O)C[C@H]2S(=O)(=O)C1(C)C [Sultamicillin] | 103
Cc1cc(OCCCS(C)(=O)=O)cc(C)c1-c1cccc(COc2ccc3c(c2)OC[C@H]3CC(=O)O)c1 | 85
CCCC1O[C@@H]2C[C@H]3[C@@H]4CCC5=CC(=O)C=C[C@]5(C)[C@H]4[C@@H](O)C[C@]3(C)[C@]2(C(=O)CO)O1 (stereo not given in full) [Budesonide] | 70.5
CC(C)n1nc(-c2ccc(NC(=O)Nc3cc(C(F)(F)F)ccc3F)cc2)c2c(N)ncnc21 | 2.08
